The panel holds about 83,000 compounds, 20% with a hit somewhere; the sample as a whole holds those more often.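 Testing used 96-well plates and a 48-hour single-concentration exposure. Example: -40 means 40% of the starting cells died.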 A number with no mark means an inactive call. Active and inactive are the calls of the source. Rule for the calls: active = growth percent below 10; inactive = the rest.

Among the test systems are SK-MEL-2 melanoma; EKVX NSCLC; SN12C renal; UO-31 renal; TK-10 renal; ACHN renal; CAKI-1 renal; A498 renal; CCRF-CEM leukemia; MOLT-4 leukemia; SR leukemia; OVCAR-8 ovarian; OVCAR-5 ovarian; OVCAR-4 ovarian; SK-OV-3 ovarian; OVCAR-3 ovarian; HS 578T breast; NCI/ADR-RES ovarian; IGROV1 ovarian; RPMI-8226 leukemia.
Holding throughout (assay): NCI-60 one-dose screen, 48 h (100 = growth as untreated, 0 = no growth, -100 = all killed)
Conditions in all cases: 10 µM unless noted

With `Fc1cc(-c2cnc3nonc3n2)c(Cl)cc1Cl`, the growth in the test with SK-MEL-2 melanoma is 102%; in the test on EKVX NSCLC it was 102%; with SN12C renal, 91.8%; in the test with UO-31 renal, -28.3% (active); in the test with TK-10 renal, 72.4%; in the test on ACHN renal, 18.1%. In addition, the growth is 85% with CAKI-1 renal; 95.7% in the test on A498 renal; -12.7% (active) with CCRF-CEM leukemia; 20.2% in the test with MOLT-4 leukemia; 86.5% with SR leukemia; 97.3% with OVCAR-8 ovarian. Besides, the growth in the test with OVCAR-5 ovarian was 88.6%; in the test with OVCAR-4 ovarian it was 59.6%; with SK-OV-3 ovarian it was 98.5%; with OVCAR-3 ovarian, 10.3%; in the test on HS 578T breast it was 111%; with NCI/ADR-RES ovarian it was 102%.

Regarding `O=C(Nc1cccc(-n2ccc3c(NC(=O)c4ccccc4)nccc32)c1)c1ccc(N2CCOCC2)c(C(F)(F)F)c1`, the growth is 13.4% in the test on SK-MEL-2 melanoma; 45.5% in the test with EKVX NSCLC; 34% in the test with SN12C renal; 5% (active) in the test on UO-31 renal; 6.82% (active) with TK-10 renal; 24.2% with ACHN renal. Moreover, the growth is 14.8% in the test on CAKI-1 renal; 21.9% in the test on A498 renal; 15.7% in the test with CCRF-CEM leukemia; 17.4% in the test on MOLT-4 leukemia; 2.76% (active) in the test with SR leukemia; 16.3% with OVCAR-8 ovarian. In addition, the growth with OVCAR-5 ovarian is 41.1%; in the test on OVCAR-4 ovarian it was 51.7%; in the test on SK-OV-3 ovarian, -6.21% (active); with IGROV1 ovarian it was 8.99% (active); in the test on OVCAR-3 ovarian, 26.9%; in the test on HS 578T breast it was 55.5%. The growth in the test on NCI/ADR-RES ovarian is 14.3%.

Take `COc1ccc(-n2c(COc3ccc(F)cc3)n[nH]c2=S)cc1`: the growth with SK-MEL-2 melanoma was 33.1%; in the test with EKVX NSCLC, 107%; in the test with SN12C renal it was 84.4%; with UO-31 renal it was 107%; in the test with TK-10 renal, 101%; with ACHN renal, 99.7%. In addition, the growth with CAKI-1 renal was 104%; in the test on A498 renal it was 108%; in the test on CCRF-CEM leukemia it was 143%; with MOLT-4 leukemia it was 114%; with SR leukemia, 120%; with OVCAR-8 ovarian, 112%. For the same molecule, the growth is 110% in the test on OVCAR-5 ovarian; 105% in the test on OVCAR-4 ovarian; 109% with SK-OV-3 ovarian; 96.4% in the test on IGROV1 ovarian; 103% in the test with OVCAR-3 ovarian; 108% with HS 578T breast. In the test on NCI/ADR-RES ovarian, the growth is 103%.

On to `Cn1cnc([N+](=O)[O-])c1S(=O)(=O)Oc1cccc2ccccc12`, for which the growth in the test on SK-MEL-2 melanoma was 85%; in the test with EKVX NSCLC, 97.1%; with SN12C renal it was 79.2%; in the test on UO-31 renal, -31% (active); in the test on TK-10 renal, 96.3%; with ACHN renal it was 4.28% (active). The growth with CAKI-1 renal was -20.9% (active); in the test on A498 renal it was 97.6%; in the test with CCRF-CEM leukemia, -1.53% (active); in the test on MOLT-4 leukemia, 32.8%; with SR leukemia, 17.5%; in the test with OVCAR-8 ovarian, 73.3%. In addition, the growth in the test on OVCAR-5 ovarian was 82.3%; with OVCAR-4 ovarian it was 81.3%; with SK-OV-3 ovarian, 95.8%; in the test with IGROV1 ovarian it was 36.9%; in the test on OVCAR-3 ovarian, -73% (active); with HS 578T breast it was 99.7%. Besides, the growth with NCI/ADR-RES ovarian was 57.6%.

Consider `CCN(CC)CCNC(=O)n1cc(-c2ccncc2)c(-c2cc(Cl)cc(OC)c2)n1`, for which the growth in the test on SK-MEL-2 melanoma is 92.3%; in the test on EKVX NSCLC, 43.4%; in the test with SN12C renal it was 70.2%; with UO-31 renal, 43.8%; in the test with TK-10 renal, 30.1%; in the test on ACHN renal, 57.1%. Besides, the growth with CAKI-1 renal was 68.1%; in the test with A498 renal, 63.7%; in the test with CCRF-CEM leukemia it was 83.3%; in the test with MOLT-4 leukemia, 82.1%; with SR leukemia, 51%; in the test on OVCAR-8 ovarian, 27.7%. Further, the growth is 88.4% in the test on OVCAR-5 ovarian; 70.4% with OVCAR-4 ovarian; 47.8% in the test with SK-OV-3 ovarian; 94.3% in the test with OVCAR-3 ovarian; 88% in the test with HS 578T breast; 86% in the test on NCI/ADR-RES ovarian.

`Cc1cc(O)ccc1Sc1ccccc1[N+](=O)[O-]`: the growth was 99.4% in the test with SK-MEL-2 melanoma; 74.8% in the test with EKVX NSCLC; 92.3% in the test with SN12C renal; 52.7% with UO-31 renal; 90.6% in the test on TK-10 renal; 87.4% in the test on ACHN renal. The growth is 89.8% in the test with CAKI-1 renal; 87.6% in the test with A498 renal; 93.5% in the test with CCRF-CEM leukemia; 115% with MOLT-4 leukemia; 82.5% with RPMI-8226 leukemia; 97.1% in the test with OVCAR-8 ovarian. Further, the growth with OVCAR-5 ovarian was 99.6%; in the test with OVCAR-4 ovarian it was 90%; in the test on SK-OV-3 ovarian, 101%; in the test with IGROV1 ovarian, 90.6%; in the test on OVCAR-3 ovarian it was 96.1%; in the test with HS 578T breast, 80%. Besides, the growth with NCI/ADR-RES ovarian was 83%.

Take `CCCCCCCCCCCCCC1=NC(C)(C)CN1C(C)C`: the growth in the test with SK-MEL-2 melanoma is -66.3% (active); with EKVX NSCLC, -2.5% (active); with SN12C renal, 9.87% (active); with UO-31 renal, -65.1% (active); in the test with TK-10 renal, -73% (active); with ACHN renal, -67.2% (active). Also, the growth with CAKI-1 renal was -67% (active); with A498 renal, 87.7%; in the test on CCRF-CEM leukemia, -44.1% (active); in the test on MOLT-4 leukemia it was -58.5% (active); in the test on SR leukemia, -46.5% (active); with OVCAR-8 ovarian, -12.4% (active). Moreover, the growth is 39.7% in the test with OVCAR-5 ovarian; 7.76% (active) in the test on OVCAR-4 ovarian; -2.05% (active) with SK-OV-3 ovarian; -30.4% (active) with IGROV1 ovarian; -56.3% (active) with OVCAR-3 ovarian; -28.1% (active) in the test with HS 578T breast. Besides, the growth in the test with NCI/ADR-RES ovarian is -12.4% (active).

For the molecule `CCOC(=O)CCN(CCC(=O)OCC)c1ccccc1`, the growth is 96.7% in the test on SK-MEL-2 melanoma; 115% in the test on EKVX NSCLC; 110% in the test on SN12C renal; 77.8% in the test with UO-31 renal; 101% in the test on TK-10 renal; 100% in the test with ACHN renal. For the same molecule, the growth with CAKI-1 renal is 116%; in the test on A498 renal it was 127%; in the test with CCRF-CEM leukemia, 61.7%; in the test on MOLT-4 leukemia, 96.5%; with SR leukemia, 104%; in the test with OVCAR-8 ovarian it was 94.5%. The growth is 92.2% in the test with OVCAR-5 ovarian; 113% in the test with OVCAR-4 ovarian; 87.1% in the test on SK-OV-3 ovarian; 87.4% in the test with IGROV1 ovarian; 85.2% in the test on OVCAR-3 ovarian; 106% in the test on HS 578T breast. The growth in the test with NCI/ADR-RES ovarian is 105%.
